The list is not random: actives were taken first. Their share in the collection is about 4.4%.
NFkB transloc pot – enhances IL-1B driven NFkB nuclear translocation; HUVEC IL-1B NFkB p65 nuclear translocation imaging; activation, % at 2 µM; 94,000 tested, 0.3% active; AID 819;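 active = activation above 40%, about the mean plus 3 SD, also judged a hit on visual image review; inconclusive = activation above 40% but not a hit on visual review; inactive = activation not above 40% and no visual hit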;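 also: percent activation is computed from the nuclear over cytoplasmic p65 intensity ratio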
Cav3 T inh – inhibitors of human Cav3.2 T-type calcium channel | 100,000 tested, 4% active | Cav3.2-expressing cells, Fluo-4 calcium fluorescence FDSS; hits give low values | B-score at 10 µM;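 active = single-dose well whose peak fluorescence ratio is a statistical outlier from its plate by either plate-standardised score or position-corrected B-score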
IL1B NFkB inh – blocks IL-1B driven NFkB nuclear translocation in HUVEC cells; 94,000 tested, 0.43% active; HUVEC IL-1B NFkB p65 nuclear translocation imaging; inhibition, % at 2 µM;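 active = inhibition above about 30% together with a positive call from visual inspection of the well image, limit read from the data; inconclusive = inhibition above a set limit but visual check negative; inactive = inhibition not above a set limit, visual check negative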;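 also: nuclear over cytoplasmic p65 intensity ratio measured by imaging; 0% = IL-1B stimulated DMSO wells and 100% = unstimulated DMSO wells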
HUVEC tox IL1B – HUVEC cytotoxicity counter-screen, IL-1B stimulated. 94,000 tested, 0.41% active. cell count reduction, % at 2 µM. HUVEC cell count loss, Hoechst imaging;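 active = cell count reduction more than 3 SD above the screen-wide mean, cut at about 70% in these data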;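 also: normalized per plate to untreated control cells as the no-loss baseline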
Starred values were filed as active, the others as inactive; ? = inconclusive; / = no result given.

SMILES	NFkB transloc pot	Cav3 T inh	IL1B NFkB inh	HUVEC tox IL1B
FC(F)(F)C(Oc1nc(NC2CCCCC2)nc(N2CCOCC2)n1)C(F)(F)F	-8	-4.9*	8	-10
CC1=CC(C)(C)N2C(=O)C3(C(C#N)=C(N)OC4=C3C(=O)CC(C)(C)C4)c3cccc1c32 (stereo not drawn)	6	-0.32	-6	-55
CN(c1ccc(C(=O)NCCc2ccccc2)cc1)S(C)(=O)=O	-23	-1.1	23	-28
O=C1Nc2ccccc2C12Nc1ccccc1-c1nc3ccccc3n12 (stereo not drawn)	16	-4.8*	-16	19
COCc1cc(C)nc(OCC(=O)N/N=C/c2cc(C)n(-c3c(C)cccc3C)c2C)c1C#N	0	-4.4*	0	4
Cc1ccc(NCc2nnc(SCc3ccc(C#N)cc3)n2Cc2ccco2)c(C)c1	-2	-6.5*	2	-5
O=[N+]([O-])c1ccc(OCc2cn([C@@H](CO)c3ccccc3)nn2)c(Br)c1	/	-1.3	/	/
COc1ccc(N2CCN(CC(=O)Nc3nnc(-c4ccccc4)s3)CC2)cc1	-12	0.9	12	-30
CCCCN(CCCNC(=O)C1CCN(S(=O)(=O)CC)CC1)c1ccccc1	7	-0.18	-7	-14
CCc1cc(/C(Cc2ccc3ccccc3n2)=N\O)c(O)cc1O	-11	-3.9*	12	0
Cc1c(NC(=O)c2ccc(N3CCCC3)c([N+](=O)[O-])c2)cccc1-c1nc2ccccc2s1	-2	-4.6*	2	6
COc1ccc(-n2nc3c(c2NC(=O)C2CC2)CS(=O)C3)cc1 (stereo not drawn)	3	0.99	-3	0
CCCCn1nnnc1NCc1ccc(OC)c(OC)c1	10	0.24	-10	-56
CCn1c(SCc2ccc(C)cc2)nnc1-c1cnccn1	63*	-0.025	-63	-1
Cc1nc(CS(=O)(=O)c2ccc(Cl)cc2)cc(Sc2ccccc2Cl)n1	-3	-4.5*	3	-2
CC1=C(C(=O)Nc2ccccc2)C2(CCCCC2)C(C#N)=C(S)N1	1	1.6	-1	2
Oc1ccc(-c2nc3ccccn3c2NCc2ccco2)cc1	/	0.11	/	/
CCOC(=O)C1=C(C)NC(C)=C(C(=O)OCC)C1/C=C/c1ccccc1	1	-1.8	0	-35
CCOC(=O)c1nnn(-c2nonc2N)c1CN(CC)CC	8	0.007	-8	2
CCOC(=O)Cc1csc(SCC(=O)Nc2cccc(Cl)c2)n1	14	-3.8*	-14	-102
CCN(CC)Cc1nc2c(c(=O)[nH]1)C1(CCCCC1)Cc1ccccc1-2	-5	-1.2	5	90*
N/C(Cc1cccs1)=N\OC(=O)COc1ccc(Br)cc1	60*	-2	-60	3
CS(=O)(=O)N(CC(=O)N1CCN(c2ccccc2)CC1)c1ccc(Cl)c(C(F)(F)F)c1	13	-5.3*	-13	-83
CN(C)S(=O)(=O)N(CC(=O)Nc1ccc(F)c(F)c1)c1ccccc1	0	-0.85	0	23
COC(=O)C1=C(C)N(CCc2cc(OC)c(OC)c(OC)c2)C(=O)N[C@H]1c1ccccc1	/	-0.46	/	/
SMILES	NFkB transloc pot	Cav3 T inh	IL1B NFkB inh	HUVEC tox IL1B
COc1cccc(/C=C/C(=C2\C(=O)N(c3ccccc3)N=C2C)c2ccc(Br)cc2)c1OC	-3	/	3	-5
CCS(=O)(=O)N1Cc2ccccc2CC1C(=O)N1CCN(c2ccccc2)CC1 (stereo not drawn)	3	/	-3	5
CCOC(=O)C1CCCN(CC(=O)NC2=Nc3ccccc3N=C(C)C2c2ccccc2)C1 (stereo not drawn)	8	-6.2*	-8	-9
Cc1ccc(-c2nnn(CC(=O)N(c3ccccc3)C(C(=O)NCC3CCCO3)c3ccc(Cl)cc3)n2)cc1 (stereo not drawn)	4	-4.6*	-4	-21
CC(=O)C(N=Nc1ccccc1)(Sc1nnc(-c2ccccc2)n1-c1ccccc1)C(C)=O	12	-4.4*	-12	-11
Cc1ccc(S(=O)(=O)NCC(=O)N(CC(=O)NCc2ccco2)Cc2ccc3c(c2)OCO3)cc1	-6	-5.1*	6	2
O=C(Cn1cnc2ccccc21)N/N=C/c1ccccn1	-2	/	2	-23
O=C(CN(Cc1ccccc1)C(=O)c1cc2c(s1)CCC2)NCc1cccs1	4	-4.5*	-4	5
COc1ccc(/C=C/C(=O)NNc2c(F)c(F)cc(F)c2F)cc1OC	6	-0.25	-6	-9
O=C(c1cc(-c2cccs2)nc2ccccc12)N1CCN(S(=O)(=O)c2cccc(F)c2)CC1	10	-0.18	-10	6
CN(C)S(=O)(=O)c1ccc(C(=O)N2CCCC2c2nc3ccccc3s2)cc1 (stereo not drawn)	-8	1.3	8	2
Cc1ccc(N(CC(=O)N/N=C/c2cc(C)n(-c3ccccc3)c2C)S(C)(=O)=O)c(C)c1	2	-6.7*	-2	1
C#CCNC(=O)C1=C[C@H](c2ccc(Br)cc2)C[C@H](OCCCCO)O1	/	1	/	/
Cc1csc(NC(=O)CSc2nnc(CCNC(=O)c3cccs3)n2C)n1	-99	0.67	99*	89*
Clc1ccc(OCc2nn3c(-c4ccncc4)nnc3s2)cc1	46*	/	-46	-18
CCCCNC(=O)C1=C(N)C(C(=O)Nc2ccc(C)c(S(=O)(=O)N3CCCCC3)c2)SC1=Nc1ccc(C)cc1C (stereo not drawn)	-7	/	7	-1
CS(=O)(=O)N1CCN(c2ccccc2NC(=O)CSc2ccc(Cl)cc2)CC1	-2	-4*	2	-15
N/C(Cc1cccs1)=N\OC(=O)COc1ccc(Cl)cc1Cl	-6	0.25	6	10
Cc1ccc(N(CC(=O)NCCSCc2ccco2)S(C)(=O)=O)cc1	17	0.3	-17	-24
CC(C)c1cc(=O)oc2c3c4c(cc12)CCCN4CCC3	/	-3.9*	/	/
COCCCN1C(=O)c2ccc(C(=O)O)cc2C1=O	-17	0.4	17	3
Cc1nn(Cc2cccc(C(=O)NC3CCCCC3)c2)c(C)c1Cl	14	/	-14	3
COc1ccccc1N1CCN(CC(=O)c2c(C)n(C)c3ccccc23)CC1	-9	0.16	9	4
Cc1ccccc1NC(=O)c1cc(S(=O)(=O)c2ccccc2)ccc1Cl	8	-1.8	-8	3
Cc1c(Cl)c([N+](=O)[O-])nn1CC(=O)NC(C)C1CC2CCC1C2 (stereo not drawn)	39	-8.2*	-39	-8
SMILES	NFkB transloc pot	Cav3 T inh	IL1B NFkB inh	HUVEC tox IL1B
Cc1ccc(C)c(N2CCN(C(=O)C3CCN(c4nc(C)cc(C)n4)CC3)CC2)c1	-4	-5.6*	4	-14
CN(C(=O)c1cnc(N2CCN(c3ncccn3)CC2)c2ccccc12)c1ccc(Cl)cc1	11	/	-12	-77
CCOC(=O)C1CCCN(c2nc3ccccc3nc2C(C#N)C(=O)NCc2ccccc2)C1 (stereo not drawn)	0	-2.9	0	-26
Fc1ccccc1CSc1nnc(-c2ccccc2)o1	14	-1.1	-14	92*
Cc1ccc(Cl)cc1NC(=O)CC(O)(C(F)(F)F)C(F)(F)F	5	-2.7*	-5	15
CC(C)N(CCc1ccncc1)C(=O)Nc1ccc(Cl)c(Cl)c1	43*	0.26	-43	7
COC(=O)C(NNc1ccccc1C)(NC(=O)c1ccc(F)cc1)C(F)(F)F (stereo not drawn)	5	-4.9*	-5	5

Assay outcomes (PubChem BioAssay)
